# Assay outcomes from PubChem.
# Shiga toxin inh – A qHTS for Small Molecule Inhibitors of Shiga Toxin; inhibition, % at 38.7 µM; actives 9.2% (n = 290,000); Vero cells, Shiga toxin protein synthesis inhibition reporter; in the data active = inhibition mostly above about 28%, no sharp cut-off; inactive = mostly below about 43%; note: 0% is about no effect
# AMA1 RON2 block – qHTS for Inhibitors of AMA1-RON; Towards Development of Antimalarial Drug Lead: Primary Screen; Plasmodium falciparum AMA1 (3D7) - RON2 peptide interaction; AlphaScreen AMA1-biotinylated RON2 peptide binding; Potency, µM (highest dose often 58.2 µM), inactives show top-dose activity change, negative = inhibition, usual class: inhibitors; actives 0.2% (n = 360,000); AID 720542, 2013;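 note: potency is the fitted concentration of half-maximal effect; 0% = vehicle wells and -100% = peptide control; nearly all actives have a fitted effect of over 45% in size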
#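 AMA1 (3D7) with his tag at 25 nM final met compounds first, then biotinylated RON2 peptide at 25 nM; detection used donor plus acceptor beads, 10 µg/mL apiece, read by AlphaScreen after 30 min at room temperature.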
# Pf growth 48h – Primary qHTS for delayed death inhibitors of the malarial parasite plastid, 48 hour incubation. P. falciparum luciferase growth in erythrocytes, 48 h. Potency, µM (highest dose often 28.7 µM), inactives show at the top dose activity change, negative = inhibition, hits mostly inhibitors. actives 5.9% (n = 310,000). AID 504832, 2011; note: potency is the fitted concentration of half-maximal effect; % is set by controls: 0 for no effect and ±100 for the full control effect
#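 Cell-based growth assay: transgenic P. falciparum expressing firefly luciferase, cultured in red cells within RPMI 1640 containing 0.5% w/v Albumax, 24 mM bicarbonate and gentamycin. A drop in luciferase activity indicates inhibition.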
# HCV inh – qHTS Assay for Inhibitors of Hepatitis C Virus (HCV) | Potency, µM (highest dose often 41.8 µM), without a hit: at the highest dose activity change, negative = inhibition, usual class: inhibitors | Huh7.5.1 HCVcc-Cre infection, luciferase reporter, 44 h | actives 3.4% (n = 340,000); note: potency is the fitted concentration of half-maximal effect; % is set by controls: 0 for no effect and ±100 for the full control effect
#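 Compounds are dispensed onto cells plated 4 h earlier at 1,000 per well, with HCVcc-Cre virus (about 0.5 moi) added next. Following 44 h of culture, luminescent signal is measured for 15 sec after 15 min with substrate at room temperature.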
# Pf growth 96h – Primary qHTS for delayed death inhibitors of the malarial parasite plastid, 96 hour incubation; P. falciparum luciferase reporter growth, 96 h; AID 504834, 2011; Potency, µM (series often up to 28.7 µM), inactives show at the top dose activity change, negative = inhibition, hits mostly inhibitors; actives 6.9% (n = 320,000); note: potency is the fitted concentration of half-maximal effect; % is set by controls: 0 for no effect and ±100 for the full control effect
#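 P. falciparum expressing integrated firefly luciferase, in erythrocytes at 2% hematocrit, 0.05% parasitemia, incubated with compounds 96 h at 37 C, 5% CO2. Growth inhibition read as loss of luminescence; two-generation exposure targets delayed-death apicoplast inhibitors.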
# CHX counter – Cycloheximide Counterscreen for Small Molecule Inhibitors of Shiga Toxin; cell reporter, cycloheximide protein synthesis inhibition counterscreen; max response, %; actives 12% (n = 300,000); AID 2314, 2010; in the data active = max response mostly above about 13%, no sharp cut-off; inactive = mostly below about 14%; note: read at 38.3 µM for the half of the compounds with a filed dose; 0% is about no effect
# Starred values were filed as active, the others as inactive; i = inactive; ? = inconclusive; . = no result shown. Most compounds without a hit are left out; they make up all but 21% or so of the library. Unless noted, calls come from the whole dose curve; as a rule, active = well fitted curve in the direction sought with a large enough effect; inconclusive = small, poorly fitted or top-dose-only effect, or another doubt; inactive = no such curve, though single readings can be large; an effect the other way counts as inactive or inconclusive.
SMILES,Shiga toxin inh,AMA1 RON2 block,Pf growth 48h,HCV inh,Pf growth 96h,CHX counter
CCOc1ccccc1C(=O)N(Cc1ccc(C)o1)C1CCS(=O)(=O)C1 (configuration not stated),2.8,-8.7%,17.3%,5.2%,9.0%,-7.8
Cc1c(C(=O)Nc2ccccc2)cnn1-c1ccccc1,.,-10.6%,.,-3.3%,.,.
COc1ccc(C(CNC(=O)Cc2ccc(Cl)c(Cl)c2)N2CCCCC2)cc1 (configuration not stated),-4.4,-9.5%,?,3.1%,2.08µM*,-0.9
O=c1ccc2ccc(Oc3ccc([N+](=O)[O-])cc3Cl)cc2o1,19.8,-0.5%,30.6%,11.2µM*,16.2%,16.6
O=C1CC/C=C\C[C@@H](CC(=O)N(CCO)Cc2ccccc2)C(=O)N2CCC[C@H]2CO1,.,-2.8%,.,?,.,.
COc1ccc(CN2CCNC(=O)C2CC(=O)N(C)CCC2CCOCC2)c(OC)c1 (configuration not stated),3.3,-2.9%,18.5%,20.0%,?,-4.3
CC(C)c1nnc(NC(=O)c2sc3ccccc3c2Cl)s1,67.0*,63.8%,114.9%,10.0%,12.5%,29.2*
O=C1NC(CCO)C(=O)NC1CCO (configuration not stated),.,-8.9%,.,-6.6%,.,.
Cc1cccc(N(C(=O)c2snc(C(N)=O)c2N)C(C(=O)NCC2CCCO2)c2ccc3ncccc3c2)c1 (configuration not stated),-2.7,-18.7%,?,-24.7%,22.7%,-2.2
CC(C)NC(=O)[C@H]1N2C(=O)c3ccccc3C2SC1(C)C (some centres not stated),2.6,8.7%,.,4.2%,11.7%,0.6
Cc1c(OC(C)C(=O)NCC(O)c2ccccc2)ccc2c3c(c(=O)oc12)CCCC3 (configuration not stated),-5.0,0.1%,8.28µM*,25.1µM*,4.15µM*,11.1
CC(C)(C)n1nnnc1CN1CCN(C(c2ccccc2)c2ccccc2)CC1,4.2,?,5.22µM*,?,-13.3%,9.8
CCOC(=O)CNC(=O)c1sc(NC(=O)c2ccccc2F)nc1C,55.0*,7.6%,57.4%,5.2%,?,34.8*
CC(=O)n1nc(-c2ccccc2)nc1NCc1ccc(N(C)C)cc1,67.6*,8.91µM*,37.1%,19.0%,?,44.8*
O=C(Nc1ccccn1)c1ccc(COc2ccccc2Cl)o1,88.5*,3.2%,120.7%,?,69.3%,30.1*
COc1ccc(-c2c3c(=O)n(C)c(=O)n(C)c3cn2C2CCCCC2)cc1,-10.4,-19.4%,?,25.1µM*,21.6%,6.7
COC(=O)c1sc(NC(=O)COc2ccc(OC)cc2)nc1C,.,17.7%,.,6.5%,.,.
COc1ccc(C(=O)C2CCCN(Cc3ccc(C)s3)C2)c(OC)c1 (configuration not stated),-1.5,?,-13.7%,?,-7.2%,-1.0
CCNC(=O)NC(=O)C(C)OC(=O)c1c(C)nn(Cc2ccccc2Cl)c1Cl (configuration not stated),-6.3,9.0%,?,?,11.7µM*,-2.9
CCNC(=O)n1cc(-n2cncn2)c(-c2ccc(Cl)cc2)n1,18.7,-3.8%,?,-17.6%,33.8%,-1.8
CC(=O)N/C(=C\c1ccccc1)C(=O)OCC(=O)N(C)C1CCCCC1,-2.2,7.5%,-4.1%,38.7%,-8.3%,-2.6
CC(C)C(c1nnnn1C1CCCCC1)N1CCCc2ccccc21 (configuration not stated),-1.6,-9.1%,9.28µM*,7.4%,-28.7%,-4.3
CCN(CC)CCCn1c2c(c(SCC(=O)Nc3nc4ccccc4s3)nc1=O)CCC2,.,-0.3%,?,?,13.1µM*,.
Cc1c(C(=O)Nc2cccc([N+](=O)[O-])c2)cnn1-c1ccccc1,113.5*,4.4%,50.1%,?,179.1%,47.0*
Cc1occc1C(=O)Nc1cccc([N+](=O)[O-])c1,16.8,-5.7%,65.1%,20.1%,18.5%,-2.3
COc1cc([N+](=O)[O-])ccc1NC(=O)CSc1n[nH]c(C(C)C)n1,-13.2,3.2%,?,0.8%,?,-1.8
Clc1ccc(-c2csc(N/N=C/c3ccco3)n2)cc1,79.3*,1.7%,?,?,?,37.7*
